We go through 15 compounds from article PMC5540273 (PLoS ONE, 2017).

What all share (settings): concentration: 1 μM, replicates: in singlicate; n = 1
Experiment [1] relates to CDK8.
Experiment [2] relates to CDK9.
In experiment [3] the test system is CDKL1.
For experiment [4], the system named is CDKL2.
Experiment [5] concerns CDKL3.
For experiment [6], the system named is CDKL5.
Experiment [7] concerns CHEK1.
Experiment [8] has as its system CHEK2.
Experiment [9] has as its system CIT.
Experiment [10] relates to CLK1.
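Further: KINOMEscan kinase panel screen.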

In the case of `CSc1ccc(NC2=C(c3ccc(Cl)cc3)C(=O)NC2=O)cc1` [SB-317658], the “%Inh” value in experiment [1], in experiment [2], in experiment [3], in experiment [4], in experiment [5] and in [6] was 0% in each case. The “%Inh” value in experiment [7] is 0%; in experiment [8], 13%; in experiment [9], 0%; in [10] it was 17%.
Regarding `Cc1ccc(Nc2ccnc(Nc3ccc(C)c(F)c3)n2)cc1O.Cl` [GW582868], the “%Inh” value in experiment [1] is given as 0%; in experiment [2] it was 0%; in experiment [3], 9%; in experiment [4], 40%; in experiment [5], 0%; in experiment [6] it was 0%. In addition, the “%Inh” value is 0% in [7], 0% in experiment [8], 28% in experiment [9] and 13% in experiment [10].
Consider `CNc1nccc(-c2ccc3c(N)n[nH]c3c2)n1` [GSK2206003], for which the “%Inh” value in experiment [1] was determined as 32%; in experiment [2], 11%; in experiment [3], 18%; in experiment [4], 17%; in experiment [5], 0%; in experiment [6], 0%. Also, the “%Inh” value turned out to be 0% in experiment [7], 51% in experiment [8], 86% in experiment [9] and 97.1% in experiment [10].
For the compound `Cc1nn2c(=O)cc(N3CCO[C@H](C)C3)nc2n1Cc1cccc(Cl)c1Cl` [GSK2373693], the “%Inh” value in experiment [1] is on record as 0%; in experiment [2], 2%; in experiment [3] it was 1%; in experiment [4] it was 11%; in experiment [5], 0%; in [6], 0%. The “%Inh” value in experiment [7] is 26%; in experiment [8] it was 0%; in experiment [9] it was 21%; in experiment [10], 55%.
On to `O=C(Nc1n[nH]c2nc(-c3cccc(O)c3)ccc12)C1CC1` [SB-711805], for which the “%Inh” value is on record as 0% in experiment [1]; 0% in experiment [2]; 30% in [3]; 80% in [4]; 0% in [5]; 9% in experiment [6]. The “%Inh” value in [7] is listed as 0%; in experiment [8], 25%; in experiment [9] it was 21%; in [10] it was 20%.
As for `COC(=O)Nc1nc2ccc(Oc3ccc(CC(=O)Nc4cc(C(F)(F)F)ccc4F)cc3)cc2[nH]1` [GW680903], the “%Inh” value in experiment [1] is 0%; in [2], 0%; in experiment [3] it was 2%; in [4] it was 14%; in [5] it was 0%; in [6], 0%. The “%Inh” value came out at 0% in experiment [7], 20% in experiment [8], 68% in [9] and 24% in experiment [10].
On to `Cc1ccc(C)c(NC(=O)Nc2ccc(C)c(-c3ccc(C(=O)Nc4ccncc4)cc3)c2)c1` [GSK1398473], for which the “%Inh” value in [1] is on record as 4%; in experiment [2] it was 0%; in experiment [3], 0%; in experiment [4], 42%; in [5], 0%; in [6], 24%. Moreover, the “%Inh” value stood at 22% in [7], 0% in experiment [8], 96.1% in experiment [9] and 24% in [10].
Consider `CCNc1nccc(-c2c(-c3ccc(F)cc3)ncn2C2CCN(C)CC2)n1`, for which the “%Inh” value came out at 0% in experiment [1]; 0% in experiment [2]; 30% in experiment [3]; 0% in [4]; 0% in experiment [5]; 0% in [6]. Also, the “%Inh” value in experiment [7] came out at 7%; in experiment [8] it was 0%; in experiment [9], 30%; in [10], 35%.
Regarding `O=C(Nc1c(F)cccc1F)c1cc(C(=O)c2ccccc2F)c[nH]1` [GSK1326180], the “%Inh” value in [1] turned out to be 14%; in experiment [2] it was 0%; in experiment [3] it was 0%; in [4], 7%; in [5] it was 0%; in experiment [6] it was 0%. In addition, the “%Inh” value was 0% in [7], 11% in [8], 5% in experiment [9] and 22% in experiment [10].
Turning to `CS(=O)(=O)c1cccc(CNc2nc(Nc3ccc4c(c3)CCC(=O)N4)ncc2C(F)(F)F)c1`, the “%Inh” value in [1] was 0%; in [2], 8%; in [3], 23%; in [4], 37%; in [5], 10%; in experiment [6], 0%. Also, the “%Inh” value in [7] turned out to be 0%; in experiment [8], 0%; in experiment [9], 37%; in [10], 46%.
In the case of `Cl.Cl.NC(CNC(=O)c1cc(Br)c(-c2ccnc3[nH]ccc23)s1)c1ccccc1` (stereo not drawn) [GSK1322949], the “%Inh” value came out at 60% in experiment [1]; 15% in [2]; 12% in [3]; 26% in experiment [4]; 0% in experiment [5]; 5% in experiment [6]. The “%Inh” value is on record as 0% in experiment [7], 46% in experiment [8], 98.1% in experiment [9] and 90.9% in experiment [10].
On to `O=C(Nc1n[nH]c2nc(-c3ccccc3)ccc12)C1CC1` [SB-708999], for which the “%Inh” value was found to be 36% in experiment [1]; 0% in [2]; 2% in experiment [3]; 88% in [4]; 10% in experiment [5]; 0% in experiment [6]. The “%Inh” value in [7] was 0%; in [8] it was 0%; in experiment [9], 7%; in experiment [10], 86%.
As for `Cc1cc(-c2c(-c3ccc(F)cc3)ncn2CCCN2CCOCC2)nc(N)n1` [SB-222517], the “%Inh” value in experiment [1] amounted to 0%; in experiment [2], 0%; in experiment [3] it was 30%; in experiment [4] it was 0%; in experiment [5] it was 35%; in [6], 7%. Moreover, the “%Inh” value came out at 0% in experiment [7], 0% in [8], 2% in [9] and 0% in experiment [10].
Regarding `Cc1cccc(Nc2nc(N[C@H]3CCCC[C@H]3N)ncc2C(N)=O)c1.Cl` [GSK986310], the “%Inh” value in [1] turned out to be 0%; in [2], 17%; in experiment [3], 9%; in experiment [4] it was 28%; in experiment [5], 0%; in experiment [6], 0%. The “%Inh” value in experiment [7] is 57%; in [8], 1%; in [9], 66%; in [10] it was 42%.
`Nc1ncnc2scc(-c3ccc(NC(=O)Cc4cc(F)ccc4F)cc3)c12.O=C(O)C(F)(F)F` [SB-731254-M]: the “%Inh” value in experiment [1] came out at 93.8%; in [2], 0%; in experiment [3], 30%; in experiment [4], 28%; in experiment [5], 2%; in [6], 5%. Also, the “%Inh” value in [7] is 9%; in experiment [8] it was 0%; in experiment [9] it was 12%; in experiment [10] it was 16%.
